# About 1,400 (61%) of roughly 2,300 compounds were called active. About 29% were inconclusive and are not listed. The call rests on the fitted dose curve; in most records, active means well fitted inhibition curve with a large enough effect; inconclusive means small, poorly fitted or top-dose-only effect, or effect the other way; inactive means no such curve, though single readings can be large or run the other way. So high a share suggests a set chosen from earlier hits. Some of the results follow.
# Assay: Confirmation screen for delayed death inhibitors of the malarial parasite plastid, 96 hour incubation; further: nearly all actives have a fitted effect of over 60% in size
# Details: P. falciparum luciferase growth in erythrocytes; series mostly up to 28.7 µM
# In short: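 Two-generation (96 h, 37 C) exposure of P. falciparum carrying an integrated firefly luciferase reporter in erythrocytes, 0.1% parasitemia and 2% hematocrit final, Albumax-supplemented RPMI. Luminescence decrease measures growth inhibition.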
# Potency means the concentration at half of the fitted maximal effect.
row,Compound,Potency
1,O=C(NC1CCCCC1)C(c1ccncc1)N(Cc1ccccc1)C(=O)c1ccc(-c2ccccc2)[nH]1 (stereo not drawn),3.98 µM (active)
2,O=C(c1ccccc1)N1CCCC(c2ccc(Cl)cc2)=N1,12.6 µM (active)
3,O=C(CCCN1C(=O)/C(=C\c2cccs2)SC1=S)Nc1ccc(O)cc1,3.98 µM (active)
4,Cc1ccc(CN2CCC(CNS(=O)(=O)c3ccc(-c4ccc(=O)[nH]n4)s3)CC2)cc1,5.01 µM (active)
5,CN(c1ccccc1)S(=O)(=O)c1nnc(NC(=O)COc2ccccc2F)s1,12.6 µM (active)
6,O=C(/C=C/c1ccc(Cl)c(Cl)c1)NCCCn1ccnc1,12.6 µM (active)
7,CCN(CC)CCC[C@H](C)Nc1c2ccc(Cl)cc2nc2ccc(OC)cc12,0.224 µM (active)
8,Cc1cccc(CS(=O)(=O)c2ncc(Cl)c(C(=O)Nc3c(C)cccc3C)n2)c1,inactive
9,Cn1nnnc1Sc1ncnc2scc(-c3cccs3)c12,8.91 µM (active)
10,CCCCNC(=O)c1onc(CSc2cccc3ccccc23)c1C(=O)O,inactive
11,O=C(CN1CCN(c2ccc(F)cc2)CC1)Nc1ccc(S(=O)(=O)N2CCOCC2)cc1,10 µM (active)
12,CCNc1ccc(Br)cc(C(=O)/C=C/c2c(Cl)cccc2Cl)c1=O,7.08 µM (active)
13,Cc1cccc(NC(=S)/N=C(\N)Nc2nc(C)c3ccccc3n2)c1,12.6 µM (active)
14,COC(=O)[C@@]1(Cc2ccc(F)cc2)[C@@H]2[C@@H](CC(=O)[C@H]2CC(=O)C(=O)N(C)C)CN1C(=O)c1ccccc1,10 µM (active)
15,Cc1ccc(S(=O)(=O)N2CCC(C(=O)Nc3ccc(S(=O)(=O)N4CCCC4)cc3)CC2)cc1C,7.08 µM (active)
16,Cn1nc([N+](=O)[O-])nc1Sc1nnc(-c2ccccc2)o1,11.2 µM (active)
17,O=C(CCN1C(=O)/C(=C\c2ccc(F)cc2)SC1=S)Nc1ccccc1,inactive
18,CN(C)S(=O)(=O)c1cc(NC(=O)c2cc(=O)c3ccccc3o2)ccc1Cl,5.01 µM (active)
19,COc1cc(CN2CCN(CC#Cc3ccccc3)CC2CCO)cc(OC)c1 (stereo not drawn),14.1 µM (active)
20,CC(C)(C)n1ncc2c(=O)n(Cc3ccccc3Br)cnc21,12.6 µM (active)
21,CCCCCCCNC(=O)C1(CC2CC(c3ccc(Cl)cc3)=NO2)CCN(C(=O)C2CCCC2)CC1 (stereo not drawn),10 µM (active)
22,O=C1C(=O)c2ccccc2C(O)=C1C1CCC(c2ccc(Cl)cc2)CC1 (stereo not drawn),0.0158 µM (active)
23,CCS(=O)(=O)c1nc(S(=O)(=O)c2ccc(C)cc2)c(N2CCC3(CC2)OCCO3)s1,10 µM (active)
24,CCOC(=O)CNC(c1ccccc1)c1cc(Br)ccc1NC(=O)CCN1CCOCC1 (stereo not drawn),11.2 µM (active)

row,Compound,Potency
1,Cc1cccc(NC(=O)c2cn(-c3ccccc3)nc2-c2ccccc2)c1,14.1 µM (active)
2,N#CC(C#N)=C1C=CC=CN1/C(=C\c1ccco1)C(=O)c1ccc(-c2ccccc2)cc1,12.6 µM (active)
3,O=C(CSc1nnc(-c2ccco2)o1)N1c2ccccc2CCc2ccccc21,7.94 µM (active)
4,COc1ccc(/C=C2\CN(Cc3ccccc3)C/C(=C\c3ccc(OC)c(O)c3)C2=O)cc1O,0.708 µM (active)
5,COc1ccc(Nc2nnc(-c3ccccc3)c3ccccc23)cc1C(=O)N1CCCCC1,2.82 µM (active)
6,CCN(C(=O)c1cc2c(=O)n3ccccc3nc2n1CCCOC)C1CCCCC1,10 µM (active)
7,CCC(=O)Nc1ccc2c(c1)ncn2-c1ccccc1OC,11.2 µM (active)
8,COCCn1c(=NC(=O)/C=C/c2ccccc2)sc2cc(NC(C)=O)ccc21,7.94 µM (active)
9,Cc1cc(C)c(OCC(O)CNC(C)(C)C)c(C)c1 (stereo not drawn),7.08 µM (active)
10,Nc1nonc1-n1nnc(C(=O)N/N=C/c2ccc(Cl)cc2)c1-c1ccc2c(c1)OCO2,0.0316 µM (active)
11,COc1ccccc1OCCCOc1cccc(/C=C2\SC(=O)NC2=O)c1,11.2 µM (active)
12,COc1cccc(Nc2ccc(N3CCCCC3)cc2)c1OC,0.355 µM (active)
13,COc1cccc(/C=C/C(=O)c2ccc(NS(=O)(=O)c3ccc(C)cc3)cc2)c1,15.8 µM (active)
14,COC1C(OC(=O)/C=C/C=C/C=C/C=C/C(=O)O)CCC2(CO2)C1C1(C)OC1CC=C(C)C (stereo not drawn),0.0501 µM (active)
15,COc1cccc(C(=O)NNc2c3ccccc3nc3ccccc23)c1,15.8 µM (active)
16,CCN1C(=O)[C@@H]2Cc3c([nH]c4ccccc34)C(c3ccc(OC)cc3)N2C1=S (stereo partly drawn),11.2 µM (active)
17,CSc1ncccc1C(=O)NC1CC(C)(C)Cc2c1cnn2-c1ccccc1C (stereo not drawn),11.2 µM (active)
18,COc1cccc(F)c1C(C[N+](=O)[O-])c1c(N)n(C)c(=O)n(C)c1=O (stereo not drawn),3.98 µM (active)
19,CC(C)N(C(C)C)S(=O)(=O)c1ccc(N2CCc3ccccc3C2)nc1,12.6 µM (active)
20,Cc1[nH]c2ccccc2c1/C=N/NC(=O)CNC(=O)Cc1ccccc1,inactive
21,CCCc1[nH]nc2c1C(c1cc(OC)ccc1F)C(C#N)=C(N)O2 (stereo not drawn),3.55 µM (active)
22,COc1cccc(-c2ccc3ncnc(NCc4cccs4)c3c2)c1,5.01 µM (active)
23,C=C1c2c(Cl)ccc(O)c2C(O)=C2C(=O)[C@]3(O)C(O)=C(C(N)=O)C(=O)[C@@H](N(C)C)[C@@H]3[C@@H](O)C12 (stereo partly drawn),2 µM (active)
24,COc1ccc(/C=C2\CCc3ccccc3C2=O)cc1CN1CCOCC1,15.8 µM (active)

row,Compound,Potency
1,O=C(Nc1ccccc1[N+](=O)[O-])c1cc(S(=O)(=O)N2CCOCC2)cs1,14.1 µM (active)
2,CC(C)N(c1ccccc1)c1ccc(NC(=O)CCl)cc1,2.51 µM (active)
3,OC(c1cc(-c2ccc(Cl)cc2)nc2ccccc12)C1CCCCN1 (stereo not drawn),0.251 µM (active)
4,O=C(NC1CCCC1)C1CC(=O)N(CCc2ccccc2)C1 (stereo not drawn),inactive
5,Cc1cc(=O)oc2c3c(cc(OCC(=O)Nc4cccnc4)c12)OC(C)(C)CC3,1.26 µM (active)
6,OCCNC(=S)Nc1ccc(Cl)c(Cl)c1,2.24 µM (active)
7,CC(=O)O[C@@]12CO[C@@H]1C[C@H](O)[C@@]1(C)C(=O)[C@H](O)C3=C(C)[C@@H](OC(=O)C(O)[C@@H](NC(=O)OC(C)(C)C)c4ccccc4)C[C@@](O)([C@@H](OC(=O)c4ccccc4)[C@H]21)C3(C)C (stereo partly drawn),0.141 µM (active)
8,CCC(=O)N1CCN(c2ccc(NC(=O)c3ccc([N+](=O)[O-])o3)cc2Cl)CC1,7.94 µM (active)
9,Cc1ncc(CO)c(/C=N/NC(=S)Nc2ccc(F)cc2)c1O,14.1 µM (active)
10,CN1CC2=Cc3ccccc3OC23Oc2ccccc2C=C3C1,3.16 µM (active)
11,CC[n+]1ccccc1/C=C/c1ccc(N(C)C)cc1,1.58 µM (active)
12,CC1(C)CCSC(/C=C/c2ccccc2)=N1,6.31 µM (active)
13,O=[N+]([O-])/C=C\c1ccc(N2CCCC2)c(F)c1,inactive
14,CCOc1ccccc1NC(=O)/C(C#N)=C/c1cccnc1,12.6 µM (active)
15,COc1ccc([C@@]2(C(C)C)ON(c3ccccc3C(F)(F)F)C2=O)cc1,0.501 µM (active)
16,Cc1onc(-c2c(Cl)cccc2Cl)c1C(=O)NC1CCCCC1,11.2 µM (active)
17,O=c1cc(CSc2nc(NCc3ccccc3)c3ccccc3n2)nc2ccc(Cl)cn12,3.55 µM (active)
18,Cc1cccc[n+]1CC(=O)c1ccc(NC(=O)c2ccccc2)cc1,5.01 µM (active)
19,CC(C)CC1NC(=S)N(Cc2ccccc2)C1=O (stereo not drawn),3.98 µM (active)
20,CCOC(=O)CC(Nc1nc(N2CCOCC2)nc(N2CCOCC2)n1)c1ccccc1Cl (stereo not drawn),3.98 µM (active)
21,Cc1n[nH]c(=S)n(/N=C/c2ccccn2)c1=O,inactive
22,O=C(CSc1nc(-c2ccco2)cc(C(F)(F)F)n1)Nc1ccccc1C(F)(F)F,12.6 µM (active)
23,CCCOc1cc(NCc2ccccc2)c2ncn(C(C)C)c2c1,2.82 µM (active)
24,CCOc1ccc(/C=C2\SC(=S)N(C(C(=O)O)c3ccccc3)C2=O)cc1OC (stereo not drawn),inactive

row,Compound,Potency
1,Cc1nn(CCC(=O)NCc2ccc(N(C)C)cc2)c(=O)c2nn(-c3ccccc3)c(C)c12,8.91 µM (active)
2,CC1(C)Cc2c(ccc3ccccc23)C(c2cc3ccccc3oc2=O)=N1,4.47 µM (active)
3,CC1=NNC(=O)/C1=C\c1cn(-c2ccccc2)nc1-c1cccs1,5.62 µM (active)
4,Cc1ccc(S(=O)(=O)Nc2cccc3cccnc23)c([N+](=O)[O-])c1,3.98 µM (active)
5,O=S(=O)(c1cccs1)N1CCN(c2ccnc3cc(Cl)ccc23)CC1,4.47 µM (active)
6,O=C1C(Cl)=C(NC2CCCCC2)C(=O)N1c1ccc(Cl)cc1,12.6 µM (active)
7,CCOc1cc([N+](=O)[O-])cc(/C=N/NC(=O)c2c(-c3ccccc3)noc2C)c1O,14.1 µM (active)
8,COc1cc2c(O)c3c(c(-c4ccc5c(c4)OCO5)c2cc1OC)C(=O)OC3,6.31 µM (active)
9,COc1ccc(NS(=O)(=O)c2cc(OCC(N)=O)c(C)cc2Cl)cc1,5.01 µM (active)
10,Cc1ccccc1CN(C)Cc1cc(=O)oc2c(C)c(C)ccc12,15.8 µM (active)
11,CN(C(=O)COc1coc(CN2CCN(c3ccccc3)CC2)cc1=O)c1ccccc1,10 µM (active)
12,O=C(NCCCn1ccnc1)C(=O)NCC1OCCN1S(=O)(=O)c1ccc(F)cc1 (stereo not drawn),inactive
13,CCOc1ccc(-c2c(C(=O)N/N=C/c3ccc(OC(C)C)cc3)nnn2-c2nonc2N)cc1,12.6 µM (active)
14,CCCN(CCC)c1ccc(CC(=O)NC(C)Cc2ccccc2)cc1 (stereo not drawn),12.6 µM (active)
15,O=C1CSC(c2cccnc2)N1CCc1ccccn1 (stereo not drawn),inactive
16,CN(C)S(=O)(=O)c1cccc(NC(=S)N/N=C/c2cc(Br)ccc2O)c1,3.98 µM (active)
17,Cc1onc(-c2c(Cl)cccc2Cl)c1C(=O)Nc1nc(C(C)(C)C)cs1,6.31 µM (active)
18,COc1cc(CNc2cccc(C(=O)O)c2)cc(Br)c1OCC(=O)NC(C)(C)C,12.6 µM (active)
19,CC(C)CCSc1nc(N)c(C#N)cc1C#N,5.62 µM (active)
20,O=C(CCl)Nc1ccc(Sc2ccc(NC(=O)CCl)cc2)cc1,2.51 µM (active)
21,COc1ccc2[nH]c3c(NCCN(C(C)C)C(C)C)ncnc3c2c1,3.98 µM (active)

# From PubChem BioAssay AID504848 (National Center for Advancing Translational Sciences (NCATS), 2011)
